Screening data: PubChem BioAssay, Broad Institute
DENV2 CPE: protects cells from dengue virus 2 cytopathic effect; AID 651640; 350,000 compounds, 1.7% hits; CPE inhibition, % at 9.99 µM; DENV2-infected cells, cytopathic effect rescue, plate reader; in the data active means CPE inhibition above about 20%, passing the limit was not always enough; inconclusive means no clear call, values can overlap the other calls; tested in BHK-21 cells;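 further: 0% = median of neutral control wells and 100% = median of positive control wells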
Rtt109 HAT inh: inhibitors of Candida albicans Rtt109/Vps75 histone acetyltransferase; Q5AAJ8; purified Rtt109/Vps75, ThioGlo CoA-SH fluorescence, 4 h; inhibition, % at 34.9 µM; 330,000 compounds, 0.16% hits; AID 540336;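 active means inhibition of at least 50% in every replicate; inconclusive means best replicate reaches 50% inhibition but some replicates fall short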
Target sequence (Q5AAJ8 whole entry, looked up): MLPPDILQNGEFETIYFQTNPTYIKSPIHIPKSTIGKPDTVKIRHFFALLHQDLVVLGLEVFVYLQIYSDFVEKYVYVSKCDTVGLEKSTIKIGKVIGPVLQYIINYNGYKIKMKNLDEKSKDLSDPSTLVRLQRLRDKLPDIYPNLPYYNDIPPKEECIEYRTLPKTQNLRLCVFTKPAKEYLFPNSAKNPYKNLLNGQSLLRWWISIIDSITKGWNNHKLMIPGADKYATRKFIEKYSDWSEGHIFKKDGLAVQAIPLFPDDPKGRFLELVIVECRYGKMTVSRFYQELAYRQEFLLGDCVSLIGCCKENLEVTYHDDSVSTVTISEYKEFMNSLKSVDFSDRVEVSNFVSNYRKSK
PglD DTNB: inhibitors of Campylobacter jejuni PglD acetyltransferase; purified PglD enzyme, DTNB colorimetric CoA detection; inhibition, % at 12.5 µM; 360,000 compounds, 0.098% hits; AID 602405; in the data active means inhibition above about 16%, passing the limit was not always enough; inconclusive means no clear call, values can overlap the other calls
Glyco luc inh: blocks N-linked glycosylation in D54 reporter cells; 360,000 compounds, 0.23% hits; D54 ERlucT glycosylation luciferase reporter, 24 h; percent of 100 nM tunicamycin response; AID 588692; reporter increase, % at 12.5 µM;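 active means mean luciferase reporter signal, scaled so untreated is 0 and the glycosylation-blocking control 100, at or above a set limit in every replicate; inconclusive means mean reaches the limit but not every replicate does; inactive means mean below the limit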;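 further: luciferase carries N-glycosylation sites so blocking glycosylation raises the light; 0% = median of neutral control wells and 100% = median of 100 nM tunicamycin wells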
* marks the source's active call; other numbers are inactive results; ? = inconclusive; / = no result shown. The entries come from a sample that favours hits as a whole.

SMILES	DENV2 CPE	Rtt109 HAT inh	PglD DTNB	Glyco luc inh
Oc1ccccc1-c1cc(C(F)(F)C(F)F)nc(-c2ccccc2)n1	/	-7.7	-2.6	-3.4
COc1ccccc1CN1CC(C(=O)NCc2nccn2C)CCC1=O (stereo not drawn)	31.1*	1.6	-1.3	2.2
CN(C)C(=O)c1cccc(-c2ccccc2[C@H]2[C@@H](C#N)N(C(=O)C3CC3)[C@H]2CO)c1	42.9*	/	/	/
CNC[C@@H]1Oc2ccc(NS(=O)(=O)c3ccc(F)cc3)cc2C(=O)N([C@H](C)CO)C[C@@H]1C	53.5*	/	-0.1	/
C[C@@H]1CN([C@H](C)CO)C(=O)c2cc(-c3ccccc3F)cnc2O[C@H]1CN(C)C(=O)C1CCOCC1	-0.1	/	-4.2	/
CCCC(=O)N1CC2(CCN(Cc3nccs3)CC2)c2c([nH]c3cc(OC)ccc23)[C@@H]1CO	-0.7	/	/	/
COC(=O)c1cc2ccsc2n1Cc1ccccc1F	112.6*	-9.2	-1.7	0.7
Nc1ccc2ccc(O)cc2c1	-0.4	-6.1	2.4	10.0
C[C@@H]1CN([C@H](C)CO)C(=O)c2cc(NC(=O)Nc3cccc4ccccc34)ccc2O[C@@H](C)CCCCO[C@H]1CN(C)Cc1ccc(Cl)c(Cl)c1	-3.9	/	/	/
CC1C(=O)NN=C1c1ccc([N+](=O)[O-])cc1 (stereo not drawn)	-0.8	10.8	/	-0.1
c1ccc(COCCCn2cc(-c3ccccc3)nn2)cc1	45.5*	1.9	2.6	2.6
COc1ccccc1S(=O)(=O)N[C@H]1CC[C@@H](CCNC(=O)C2CCC2)O[C@@H]1CO	1.9	/	0.8	/
COc1ccc(S(=O)(=O)Nc2ccc3c(c2)C(=O)N([C@@H](C)CO)C[C@@H](C)[C@H](CN(C)S(=O)(=O)c2ccc(F)cc2)O3)cc1	-1.9	/	2.6	/
C[C@@H]1CN([C@@H](C)CO)C(=O)c2cc(NC(=O)Nc3ccc(F)cc3)ccc2O[C@H]1CN(C)Cc1ccc(Cl)c(Cl)c1	1.3	/	2.4	/
O=C(C[C@@H]1CC[C@@H]2[C@H](COC[C@H](O)CN2CC2CCOCC2)O1)N1CCOCC1	102.4*	/	2.2	/
O=C(Nc1ccccc1)N[C@H]1CC[C@H](CCn2cc(-c3ccccc3F)nn2)O[C@@H]1CO	23.4	/	/	/
COCC(=O)Nc1ccc2c(c1)[C@H]1C[C@@H](CC(=O)O)O[C@@H](CO)[C@H]1O2	42.6*	/	/	/
Cc1n[nH]c2ccccc2c1=O	9.8	-2.5	1.6	3.7
CCSS(=O)(=O)c1cccc2cccnc12	0.4	153.8*	12.1	1.6
COc1ccc2c(c1)c1ccc3c(c1n2C)C(=O)C=CC3=O	-1.4	7.9	3.3	28.1*
COc1cc(C2NC(=O)NC(C)=C2C(=O)OC2CCCC(C)C2)cc(Br)c1O (stereo not drawn)	45.8*	-9.7	-3.9	-1.4
COC(=O)C[C@@H]1CC[C@H]2[C@H](COc3ccc(NC(=O)Nc4ccccc4C)cc3C(=O)N2C)O1	?	/	-1.3	/
Cc1cc(C)c2nc3nc(C)c(C)cc3c(N)c2c1	/	-275.5	/	95.1*
c1ccc(Sc2ncnc3ccccc23)cc1	?	0.3	2.0	1.0
CCOC(=O)c1[nH]c(C)c(C(=O)Nc2cc(Cl)ccc2C)c1C	/	-0.9	1.1	29.2*
SMILES	DENV2 CPE	Rtt109 HAT inh	PglD DTNB	Glyco luc inh
Cc1noc(C)c1S(=O)(=O)Nc1ccc2c(c1)C(=O)N([C@@H](C)CO)C[C@@H](C)[C@@H](CN(C)C(=O)Nc1ccccc1)OCCCC[C@@H](C)O2	95.5*	/	13.2	/
COc1cccc(S(=O)(=O)N[C@H]2C=C[C@H](CC(=O)NCc3ccc(F)cc3)O[C@@H]2CO)c1	8.0	/	3.5	/
COc1ccc([C@@H]2[C@@H](C)N(c3ccccc3)c3ccccc3C(=O)N2Cc2ccccc2)cc1	85.8*	/	3.3	-3.3
Cc1cc(C)nc(NC(=O)/C=C/c2ccccc2Cl)n1	/	0.8	/	-0.8
CO[C@@H]1CN(C)C(=O)c2ccc(NC(=O)c3ccccc3F)cc2OC[C@H](C)N(CC2CC2)C[C@@H]1C	-9.5	/	-1.5	/
C[C@H](CO)N1C[C@H](C)[C@H](CN(C)Cc2ccc(C(F)(F)F)cc2)Oc2ccc(NC(=O)Cn3cnnn3)cc2CC1=O	8.8	/	-3.0	/
C[C@@H]1CN([C@@H](C)CO)C(=O)c2cc(-c3ccccc3F)cnc2O[C@@H]1CN(C)C(=O)C1CCOCC1	60.1*	/	3.6	/
Cc1ccnc(SCC(=O)Nc2sc3c(c2C#N)CCC(C(C)(C)C)C3)n1 (stereo not drawn)	/	-2.9	1.2	-5.1
Cc1cccc2c(N)c3c(nc12)CCCC3 (tested in a mixture with another compound)	/	5.5	3.5	10.5
CC(=O)NCCNc1nc(NCc2cccs2)nc2ccsc12	70.9*	/	-3.2	8.2
COc1ccc(C2(C)CC(C)(C)Nc3ccccc32)cc1 (stereo not drawn)	26.4*	0.8	1.2	1.2
COc1ccc(CCN2CCC(CN3C(=S)NC[C@@H]3Cc3ccccc3)CC2)cc1OC	93.3*	/	/	/
C/C=C/c1ccc([C@H]2[C@@H](CNS(C)(=O)=O)N(CC3CC3)[C@H]2CO)cc1	-0.7	/	1.3	/
O=C(N[C@@H]1CC[C@@H](CCNS(=O)(=O)c2ccc(Cl)cc2)O[C@@H]1CO)c1ccccn1	?	/	-8.0	/
COCCNC(=O)C1(C)C=CC2(CCCCC2)N1C(=O)c1ccccc1 (stereo not drawn)	6.4	2.5	-5.5	1.2
COc1cccc(OC)c1C(=O)N1CCN(Cc2c[nH]c3ccccc23)CC1	54.6*	/	-1.4	-1.9
COc1ccccc1NC(=O)N1C[C@H]2[C@@H](c3ccccc31)[C@H](CO)N2C(C)=O	20.5*	/	1.5	/
COc1ccccc1NC(=O)N[C@@H]1CC[C@H](CC(=O)NCc2ccc(Cl)c(Cl)c2)O[C@H]1CO	?	/	0.6	/
CO[C@@H]1CN(C)C(=O)c2cc(NC(=O)NC(C)C)ccc2OC[C@H](C)N(C(=O)CC2CC2)C[C@H]1C	6.1	/	0.1	/
COc1ccc(S(=O)(=O)N(C)C[C@@H]2Oc3ccc(NS(=O)(=O)c4ccc(Cl)cc4)cc3CC(=O)N([C@@H](C)CO)C[C@@H]2C)cc1	63.8*	/	-1.9	/
O=C(CCl)Nc1cn(-c2ccccc2)nc1-c1ccc(F)cc1	2.0	-13.1	/	51.6*
C[C@H]1CCCCO[C@H](CN(C)S(=O)(=O)c2cccs2)[C@@H](C)CN([C@@H](C)CO)C(=O)c2cc(NC(=O)CCCN(C)C)ccc2O1	-3.2	/	-1.4	/
N#Cc1ccc(-c2ccc([C@@H]3[C@@H]4CN(C(=O)Nc5ccc6c(c5)OCO6)C[C@H]3N4)cc2)cc1	15.4	/	/	/
CCC(=O)N1[C@@H](CO)[C@@H](c2ccc(-c3cccc(OC)c3)cc2)C12CN(C(C)=O)C2	0.5	/	/	/
CCNC(=O)c1cc2c(c(-c3cccc(-c4ccccc4F)c3)n1)[C@@H](CCO)N(C(=O)CC1CC1)C2	2.2	/	/	/
SMILES	DENV2 CPE	Rtt109 HAT inh	PglD DTNB	Glyco luc inh
Cc1ccc2c(c1)c1ccc3c(c1n2C)C(=O)C=CC3=O	1.6	-0.5	-5.2	30.6*
Cc1cc(O)c(Sc2ncn[nH]2)cc1NS(=O)(=O)c1ccc(Cl)cc1	13.9	7.3	0.8	-0.1
COc1cccc(S(=O)(=O)N2C[C@@H](O)COC[C@H]3O[C@H](CC(=O)N4CCN(C)CC4)CC[C@@H]32)c1	20.3*	/	-1.6	/
COc1cc(/C=C/C(=O)Nc2nnc(CC(C)(C)C)s2)cc(OC)c1OC	99.6*	-2.0	4.8	-2.9
CC(C)NC(=O)N1[C@H](CO)[C@@H]2c3ccccc3N(C(=O)Nc3ccc(F)cc3)C[C@@H]21	-9.7	/	-1.0	/
O=S(=O)(c1cccc(F)c1)N1CC[C@@H]2[C@H]1c1cc(C#Cc3cccc(F)c3)ccc1N[C@@H]2CO	7.4	/	2.6	/
Cc1cccc(-n2c(O)c(/C=N/NC(=O)c3ccccc3Cl)c3ccccc3c2=O)n1	/	64.4*	-17.4	-0.2
